Screens as filed in PubChem.
Sampled rows, rich in hits. Any-hit rate of the full collection: about 9.4%.
HttQ103 aggreg: qHTS Multiplex Assay to Identify Dual Action Probes in a Cell Model of Huntington: Aggregate Formation (GFP); PC12 HttQ103-GFP aggregates, Acumen cytometry, 40 h; Potency, µM (series often up to 46.1 µM), for inactives: at the highest dose activity change, negative = inhibition, actives largely listed as inhibitors; 220,000 compounds, 1.1% hits; AID 1688, 2009; also: potency is read from the fitted curve at half-maximal effect; % is scaled to controls: 0 for no effect and ±100 for the full control effect; nearly all actives have a fitted effect of over 60% in size
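PC12 cells with ecdysone-inducible HTT exon1 Q103-GFP, induced by 100 nM tebufenozide, given compounds in a concentration series. GFP aggregates (1–25 um, 6 SD above background) counted in lysates by laser-scanning cytometry, 488 nm excitation.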
IMPase Li cell: qHTS Assay for Identifying the Cell-Membrane Permeable IMPase Inhibitors: Potentiation with Lithium; 210,000 compounds, 0.35% hits; Potency, µM (top dose mostly 59.4 µM), inactives show at the top dose activity, negative = IMPase inhibition, most hits filed as inhibitors; AID 1457, 2008; CHO-M1 cells, IP1 TR-FRET (IP-One), carbachol + lithium;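 also: IP1 builds up when IMPase is blocked and the TR-FRET signal falls; potency is read from the fitted curve at half-maximal effect; plate controls were basal vehicle for no effect and high inhibitor control for full effect; nearly all actives have a fitted effect of over 50% in size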
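CHO cells stably expressing M1 receptor (2000/well) were cultured 16–30 h, then exposed to compounds with a small lithium addition for 30 min at 37C. IP1 was measured by TR-FRET competition; AC50 from Hill fits.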
IMPase inh: qHTS Assay for Identifying the Cell-Membrane Permeable IMPase Inhibitors; CHO-M1 cells, IP1 accumulation, HTRF TR-FRET ratio; inhibition (IP1 accumulation), % at 46.1 µM; AID 901, 2007; 120,000 tested, under 10 active; active = well fitted curve in the direction sought with a large enough effect in the signal ratio, not every such curve was filed as active; inconclusive = small, poorly fitted or top-dose-only effect, or a change in a side signal; inactive = no such curve, though single readings can be large or run the other way; the % refers to the signal ratio;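 also: cells stimulated with carbachol in lithium chloride buffer; plate controls were DMSO basal wells for no effect and reference inhibitor wells for full effect; higher means more IMPase inhibition seen as more IP1 and lower FRET ratio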
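Measured: the HTRF emission ratio (665/620 nm) plus the 620 nm donor channel, each fitted to the Hill equation to give AC50. Cells were CHO-M1 given compounds up to 46 uM and a 30 min carbachol stimulation at 37C.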
ALDH1A1 inh: qHTS Assay for Inhibitors of Aldehyde Dehydrogenase 1 (ALDH1A1); Purified ALDH1A1, NADH fluorescence, propionaldehyde substrate; 220,000 compounds, 7.3% hits; Potency, µM (highest dose often 75.3 µM), inactives show at the highest dose activity, negative = inhibition, actives largely listed as inhibitors; Aldehyde dehydrogenase 1A1 (Homo sapiens), P00352; active = well fitted inhibition curve with a large enough effect, not every such curve was filed as active; inconclusive = small, poorly fitted or top-dose-only effect, or another doubt; inactive = no such curve, though single readings can be large or run the other way;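 also: potency is read from the fitted curve at half-maximal effect; plate controls were no enzyme wells and a reference inhibitor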
Target sequence (P00352 whole entry, looked up): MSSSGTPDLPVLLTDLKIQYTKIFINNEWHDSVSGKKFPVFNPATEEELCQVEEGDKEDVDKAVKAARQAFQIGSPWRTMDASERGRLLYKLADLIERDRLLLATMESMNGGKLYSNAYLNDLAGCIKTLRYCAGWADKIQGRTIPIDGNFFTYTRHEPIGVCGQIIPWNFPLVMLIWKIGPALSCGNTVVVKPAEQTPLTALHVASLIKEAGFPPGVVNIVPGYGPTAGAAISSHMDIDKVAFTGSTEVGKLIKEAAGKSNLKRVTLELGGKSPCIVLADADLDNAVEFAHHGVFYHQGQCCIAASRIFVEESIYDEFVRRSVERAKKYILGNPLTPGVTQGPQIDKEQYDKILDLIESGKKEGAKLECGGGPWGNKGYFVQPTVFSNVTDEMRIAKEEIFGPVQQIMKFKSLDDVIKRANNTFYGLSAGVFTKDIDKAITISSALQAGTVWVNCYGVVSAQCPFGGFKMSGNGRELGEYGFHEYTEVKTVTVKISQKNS
HPGD block: qHTS Assay for Inhibitors of HPGD (15-Hydroxyprostaglandin Dehydrogenase); Potency, µM, inactives show top-dose activity change, negative = inhibition, usual class: inhibitors; 150,000 compounds, 4.3% hits; purified HPGD, NADH fluorescence kinetic, PGE2 substrate; 15-hydroxyprostaglandin dehydrogenase [NAD(+)] (Homo sapiens), P15428; active = well fitted inhibition curve with a large enough effect, not every such curve was filed as active; inconclusive = small, poorly fitted or top-dose-only effect, or another doubt; inactive = no such curve, though single readings can be large or run the other way; also: potency is read from the fitted curve at half-maximal effect; % is scaled to controls: 0 for no effect and ±100 for the full control effect
Target sequence (P15428 whole entry, looked up): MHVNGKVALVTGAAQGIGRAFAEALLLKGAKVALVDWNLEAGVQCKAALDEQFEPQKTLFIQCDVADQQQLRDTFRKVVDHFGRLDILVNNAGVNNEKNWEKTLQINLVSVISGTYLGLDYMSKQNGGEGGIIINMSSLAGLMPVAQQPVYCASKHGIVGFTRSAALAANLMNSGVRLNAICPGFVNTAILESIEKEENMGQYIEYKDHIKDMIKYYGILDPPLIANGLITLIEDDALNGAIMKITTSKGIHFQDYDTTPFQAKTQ
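NADH formation kinetics: reaction with 30 uM PGE2 and 1 mM NAD+ (final), 20 nM enzyme, Tris-HCl pH 8 with Tween 20, after 15 min compound preincubation at room temperature. Fluorescence change, last versus first of five reads.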
HTT ATP protect: qHTS Multiplex Assay to Identify Dual Action Probes in a Cell Model of Huntington: Cytoprotection (ATP). 230,000 compounds, 0.14% hits. AID 1471, 2008. Potency, µM (highest dose often 56.4 µM), for inactives: cytoprotection (ATP increase), usual class: activators. PC12 HTT-Q103 induced, cytoprotection, ATP luminescence, 40 h; also: potency is read from the fitted curve at half-maximal effect; % of control where 0% means no effect; nearly all actives have a fitted effect of over 45% in size
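Stable PC12 Q103-GFP cells in serum-supplemented, phenol red-free DMEM; induction by tebufenozide at 100 nM final; compound dose series; cell viability quantified luminescently from ATP.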
An asterisk follows results filed as active; u = inconclusive; x = not tested or not shown; [ ] = remark or other dose. Unless noted, calls follow the shape of the dose curve; as a rule, active = well fitted curve in the direction sought with a large enough effect; inconclusive = small, poorly fitted or top-dose-only effect, or another doubt; inactive = no such curve, though single readings can be large; an effect the other way counts as inactive or inconclusive.

SMILES	HttQ103 aggreg	IMPase Li cell	IMPase inh	ALDH1A1 inh	HPGD block	HTT ATP protect
COc1ccc(NC(=O)C/C(C)=N/NC(=O)C(=O)Nc2cccc(Cl)c2C)c(OC)c1	u	-1.5%	x	1.26µM*	x	-31.2%
C/C(CC1CC(C)OC1=O)=N\NC(N)=S (stereo not drawn)	16.9%	-13.7%	-6.8	11.4%	-8.3%	-6.3%[10 µM]
CC(=O)c1c(C)oc2ccc(N(C(=O)Oc3ccccc3)S(=O)(=O)c3ccc(Cl)cc3)cc12	x	x	9.0	x	x	x
O=[N+]([O-])c1ccccc1/C=C/C=N/n1c(-c2ccccc2F)n[nH]c1=S	2.4%[9.22 µM]	x	x	x	x	14.9%[10 µM]
COC(=O)NC(/C(C(=O)OC)=C(\C)NCc1ccccc1)c1ccc(Cl)cc1 (stereo not drawn)	x	x	x	-2.2%[13.5 µM]	x	-16.3%[10 µM]
COC(=O)c1ccc(-c2ccc(C(c3c(C)[nH][nH]c3=O)c3c(C)[nH][nH]c3=O)o2)cc1	-7.1%	9.8%	x	3.55µM*	x	-27.3%
NS(=O)(=O)c1ccc(N=Nc2nc3[nH]cnc(=S)c3[nH]2)cc1	x	-3.0%	x	u	u	-57.1%[10 µM]
CC(=O)c1cccc(N(CC(=O)N2CCCC2)S(C)(=O)=O)c1	-1.6%	-3.3%[38.3 µM]	11.9	25.1µM*	0.1%	1.0%[10 µM]
CO/N=C(\C(=O)N[C@@H]1C(=O)N2C(C(=O)O)=C(CSc3nc(=O)c(O)nn3C)CSC12)c1csc(N)n1 (stereo partly drawn)	x	-11.5%	x	u	-20.1%	x
CC(Oc1ccccc1)C(=O)NC1C(=O)N2C(C(=O)O)C(C)(C)S[C@@H]12 (stereo partly drawn)	x	-9.5%	x	-4.2%	-13.4%	x
COc1ccc(C(=O)Nc2cc(C)on2)cc1[N+](=O)[O-]	2.2%	-0.6%	x	0.4%	x	15.7%
CCCN1C(=O)SC(CC(=O)Nc2ccccc2C)C1=O (stereo not drawn)	16.9%	15.7%	-3.6	10µM*	-3.3%	8.5%[10 µM]
Cn1c(Cn2nnc3ccccc32)nnc1SCC(=O)N1c2ccccc2CCc2ccccc21	-6.8%	1.8%[38.3 µM]	9.4	8.91µM*	-0.8%	-11.7%[10 µM]
COc1ccc(-c2nc3cnc(OC)nc3n(CCC#N)c2=O)cc1	x	-10.6%	x	-14.8%	x	4.6%
O=C1Cc2ccccc2N1c1ccccc1	1.7%	-3.7%[38.3 µM]	5.1	-14.5%	35.5µM*	-2.4%[0.074 µM]
CCN(CC)c1ncccc1C(=O)NCc1cccs1	19.3%[9.22 µM]	3.5%[38.3 µM]	-0.4	3.4%	-3.8%	0.1%
O=C(Nc1ccc(Br)cc1)N1CCCCCCC1	-4.3%	-7.7%[38.3 µM]	1.3	0.3%	-8.9%	-19.7%
CCC(C)c1ccc(NC(=S)Nc2ccc(OC)c(OC)c2)cc1 (stereo not drawn)	-5.5%	13.5%	2.8	28.2µM*	1.0%	14.8%[10 µM]
Nc1nc2c([nH]c(=O)n2C2OC(CO)C(O)C2O)c(=O)[nH]1 (stereo not drawn)	x	5.4%	x	1.8%	-6.7%	x
O=c1c[n+](CC[n+]2cc(=O)o[nH]2)[nH]o1	x	-3.2%	x	-0.7%[13.5 µM]	3.5%	11.6%[10 µM]
CC(=C/c1ccccc1)/C=N/n1c(-c2ccco2)n[nH]c1=S	-17.5%	1.3%[38.3 µM]	0.0	u	5.01µM*	-19.3%
Cc1cc(C(=O)O)ccc1N/C=C1\CCCC(C)C1=O (stereo not drawn)	8.1%	2.6%[38.3 µM]	-1.5	-13.0%	-11.9%	-32.0%
CCOC(=O)C1=C(C)NC(C)=C(C(=O)OCC)C1c1ccc(C)o1	0.3%[9.22 µM]	x	x	7.0%	x	5.8%[10 µM]
CCOC(=O)c1c(NC(=O)CNCCOC)sc2c1CCCC2	6.3%	12.8%	u	25.1µM*	-20.9%	6.9%[10 µM]
Nc1ccc(S(=O)(=O)N2CCCC2C(=O)O)cc1 (stereo not drawn)	36.7%[9.22 µM]	x	x	x	x	0.2%[10 µM]
SMILES	HttQ103 aggreg	IMPase Li cell	IMPase inh	ALDH1A1 inh	HPGD block	HTT ATP protect
Cc1cc(C(=O)COc2ccccc2C(N)=O)c(C)n1C1CC1	0.2%	23.2%	x	u	x	-28.4%
Cc1cc(CNC(=O)[C@H](C)[C@@H]2C[C@@]2(C)[C@@H](NC(=O)OCc2ccccc2)c2ccccc2)nn1C	-1.0%	23.9%	x	u	-15.7%	4.0%
CCOC(=O)c1cnc(SC2CC(=O)N(c3ccccc3)C2=O)nc1N (stereo not drawn)	-0.4%	-8.5%[38.3 µM]	0.2	u	-0.7%	-22.7%
CCOC(=O)COc1cc([N+](=O)[O-])cc2cccnc12	25.5%[9.22 µM]	16.0%	x	-11.7%	x	-12.4%[10 µM]
Nc1nc(-c2ccccc2)c(-c2ccccc2)c(-c2nc(N)nc(-c3ccccc3)c2-c2ccccc2)n1	x	-8.1%	x	6.3%[13.5 µM]	-1.3%	-7.7%[10 µM]
Cc1c(NC(=O)c2nc3ccccc3nc2N2CCCCC2)cccc1[N+](=O)[O-]	x	x	3.2	x	x	x
O=C(Nc1ccc(F)c(Cl)c1)c1ccc2c(=O)n3c(nc2c1)CCCCC3	-31.9%	x	9.8	25.1µM*	x	-10.4%
COc1cc([N+](=O)[O-])cc(/C=N/N(CCC#N)C(C)=O)c1O	x	4.7%	x	10µM*	x	x
CC(=O)Nc1ccc(C(=O)Cn2nnc3ccccc3c2=O)cc1	15.8%	-2.2%[38.3 µM]	u	8.91µM*	-8.3%	-27.6%[10 µM]
CC(=O)c1ccc(OCCCC(=O)n2nnc3ccccc32)cc1	9.6%	-7.9%[38.3 µM]	0.5	10.1%	20µM*	-4.4%
C=CCCCCCCCCC(=O)NN	-5.4%	0.7%	-1.3	14.1µM*	-8.4%	10.0%[10 µM]
Nc1ccc(N2CCN(c3ccc(Cl)c(Cl)c3)CC2)cc1	-16.3%	3.1%	x	-14.8%	-2.8%	x
Cc1nnc(NC(=O)CSc2n[nH]c(-c3ccccc3)n2)s1	-11.1%[9.22 µM]	-6.5%	x	u	x	13.7%[10 µM]
Cc1ccc(S(=O)(=O)NCc2c(-c3ccccc3)noc2C)cc1	-7.2%[9.22 µM]	x	x	3.98µM*	x	-3.3%[10 µM]
O=C(Nc1cccnc1)c1ccc(N2CCCC2)c([N+](=O)[O-])c1	2.5%	2.5%	x	7.94µM*	x	-58.0%
CCCc1cc2c(c(=O)o1)C(O)C1OC1C2=O (stereo not drawn)	x	x	x	3.98µM*	x	-62.4%[10 µM]
CCOC(=O)C1C(c2cc(OC)c(O)c(OC)c2)NC(=S)NC1(O)C(F)(F)F (stereo not drawn)	-4.5%	-0.8%	x	9.6%	-3.9%	-16.4%[10 µM]
Cc1cc(C)c(C#N)c(SCC(=O)c2ccccc2)n1	0.0%[9.22 µM]	12.1%	x	22.4µM*	x	18.8%[10 µM]
Cc1cc(C)nc(NS(=O)(=O)c2ccc(NC(=O)c3ccccc3O)cc2)n1	x	x	-13.9	x	x	x
CCOC(=O)c1ccc(Cl)c(NC(=O)c2cccnc2)c1	-19.7%[9.22 µM]	1.7%	x	11.2µM*	x	-0.5%[10 µM]
CC1=NN(C(N)=S)C(=O)C1N=Nc1ccc(C)cc1C (stereo not drawn)	-2.2%	15.1%[38.3 µM]	-0.8	10µM*	-9.8%	9.0%[10 µM]
